Reference: PubChem BioAssay (NCATS)
Inconclusive results are not listed. Calls of active or inactive are those of the source. Calls come from the whole dose curve; as a rule, active = well fitted cell-killing curve with a large enough effect; inconclusive = small, poorly fitted or top-dose-only effect, or effect the other way; inactive = flat fitted curve, though single readings scatter.

Experiments:
Experiment in all cases: Primary qHTS to identify gynecologic anti-cancer compounds using libraries of approved drugs and bioactive compounds (AID 1345084); note: nearly all actives have a fitted effect of over 55% in size
C33A = conditions: Gynecologic cancer cell panel viability, ATPlite luminescence, 48 h; series mostly up to 57.5 µM
How it was run: (§1)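 Cytotoxicity screen measuring ATP content by luciferase luminescence. Each compound is applied at five concentrations for 48 h at 37 C with 5% CO2.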

CASKI = conditions: Gynecologic cancer cell panel viability, ATPlite luminescence, 48 h; series mostly up to 57.5 µM
How it was run: as §1

Es-2 = conditions: Gynecologic cancer cell panel viability, ATPlite luminescence, 48 h; series mostly up to 57.5 µM
How it was run: as §1

HeLa = conditions: Gynecologic cancer cell panel viability, ATPlite luminescence, 48 h; series mostly up to 57.5 µM
How it was run: as §1

Hek293T = conditions: Gynecologic cancer cell panel viability, ATPlite luminescence, 48 h, control line for the selectivity index; series mostly up to 57.5 µM
How it was run: as §1

JEG-3 = conditions: Gynecologic cancer cell panel viability, ATPlite luminescence, 48 h; series mostly up to 57.5 µM
How it was run: as §1

OV90 = conditions: Gynecologic cancer cell panel viability, ATPlite luminescence, 48 h; series mostly up to 57.5 µM
How it was run: as §1

PA-1 = conditions: Gynecologic cancer cell panel viability, ATPlite luminescence, 48 h; series mostly up to 57.5 µM
How it was run: as §1

Tov-21-G = conditions: Gynecologic cancer cell panel viability, ATPlite luminescence, 48 h; series mostly up to 57.5 µM
How it was run: as §1

Tov112D = conditions: Gynecologic cancer cell panel viability, ATPlite luminescence, 48 h; series mostly up to 57.5 µM
How it was run: as §1

SKOV3 = conditions: Gynecologic cancer cell panel viability, ATPlite luminescence, 48 h; series mostly up to 57.5 µM
How it was run: as §1
% is set by controls: 0 for no effect and ±100 for the full control effect.

CCC(O)(C(=O)OCc1ccccc1NC(=O)CCC(=O)O)C(C)O (stereo not given)
inactive: Potency (C33A) | Potency (CASKI) | Potency (Es-2) | Potency (HeLa) | Potency (Hek293T) | Potency (JEG-3) | Potency (OV90) | Potency (PA-1) | Potency (Tov-21-G) | Potency (Tov112D)

COc1cc2c(c(OC)c1CC=C(C)C)C[C@H](c1ccc(O)cc1O)CO2
inactive: Potency (C33A) | Potency (CASKI) | Potency (Es-2) | Potency (HeLa) | Potency (Hek293T) | Potency (JEG-3) | Potency (OV90) | Potency (PA-1) | Potency (SKOV3) | Potency (Tov-21-G) | Potency (Tov112D)

CC(C)=CCC/C(C)=C/CO[C@@H]1O[C@H](CO)[C@@H](O)[C@H](O)[C@H]1O
inactive: Potency (C33A) | Potency (CASKI) | Potency (Es-2) | Potency (HeLa) | Potency (Hek293T) | Potency (JEG-3) | Potency (OV90) | Potency (PA-1) | Potency (Tov-21-G) | Potency (Tov112D)

CCc1c(C)nc2c(-c3cnn(-c4cc(CO)ccn4)c3)c[nH]n2c1=O
inactive: Potency (C33A) | Potency (CASKI) | Potency (Es-2) | Potency (HeLa) | Potency (Hek293T) | Potency (JEG-3) | Potency (OV90) | Potency (PA-1) | Potency (SKOV3) | Potency (Tov-21-G) | Potency (Tov112D)

Cn1c(=O)cc(N2CCCC(N)C2)n(Cc2cc(F)ccc2C#N)c1=O (stereo not given)
inactive: Potency (C33A) | Potency (CASKI) | Potency (Es-2) | Potency (HeLa) | Potency (Hek293T) | Potency (JEG-3) | Potency (OV90) | Potency (PA-1) | Potency (Tov-21-G) | Potency (Tov112D)

C=C[C@]1(C)C[C@H](O)[C@@H]2[C@H](OC(=O)[C@@H]2C)C1/C(C)=C/O[C@@H]1O[C@H](CO)[C@@H](O)[C@H](O)[C@H]1O (stereo not given in full)
inactive: Potency (C33A) | Potency (CASKI) | Potency (Es-2) | Potency (HeLa) | Potency (Hek293T) | Potency (JEG-3) | Potency (OV90) | Potency (SKOV3) | Potency (Tov-21-G) | Potency (Tov112D)

C[C@@H]1CC[C@]2(C(=O)O[C@@H]3O[C@H](CO)[C@@H](O)[C@H](O)[C@H]3O)CC[C@]3(C)C(=CCC4[C@@]5(C)C[C@@H](O)[C@H](O)[C@](C)(C(=O)O)C5CC[C@]43C)[C@@H]2[C@]1(C)O (stereo not given in full)
inactive: Potency (C33A) | Potency (CASKI) | Potency (Es-2) | Potency (HeLa) | Potency (Hek293T) | Potency (JEG-3) | Potency (OV90) | Potency (SKOV3) | Potency (Tov-21-G) | Potency (Tov112D)

Cc1cc(OCc2nc(-c3ccccc3Cl)cs2)ccc1OCC(=O)O
inactive: Potency (C33A) | Potency (CASKI) | Potency (Es-2) | Potency (HeLa) | Potency (Hek293T) | Potency (JEG-3) | Potency (OV90) | Potency (PA-1) | Potency (SKOV3) | Potency (Tov-21-G) | Potency (Tov112D)

CC1=CCC2C(C)(C)CCC[C@]2(C)[C@@]12CC[C@](C)(CC(=O)O)O2 (stereo not given in full)
inactive: Potency (C33A) | Potency (CASKI) | Potency (Es-2) | Potency (HeLa) | Potency (Hek293T) | Potency (JEG-3) | Potency (OV90) | Potency (PA-1) | Potency (Tov-21-G) | Potency (Tov112D)

CC(=O)N[C@H]1[C@H](O[C@H]2CC[C@@]3(C)C(CC[C@]4(C)C3CC=C3C5CC(C)(C)CC[C@]5(C(=O)O)[C@H](O)C[C@]34C)C2(C)C)O[C@H](CO[C@@H]2OC[C@H](O)[C@H](O)[C@H]2O[C@@H]2OC[C@@H](O)[C@H](O)[C@H]2O)[C@@H](O)[C@@H]1O (stereo not given in full)
inactive: activity change, negative = cytotoxicity (C33A) -5.03% [at 11.6 µM] | activity change, negative = cytotoxicity (CASKI) -1.03% [at 11.6 µM] | activity change, negative = cytotoxicity (Es-2) -1.64% [at 11.6 µM] | activity change, negative = cytotoxicity (HeLa) -4.4% [at 11.6 µM] | activity change, negative = cytotoxicity (Hek293T) 3.72% [at 11.6 µM] | activity change, negative = cytotoxicity (JEG-3) 4.23% [at 11.6 µM] | activity change, negative = cytotoxicity (OV90) 9.62% [at 11.6 µM] | activity change, negative = cytotoxicity (PA-1) 3.95% [at 11.6 µM] | activity change, negative = cytotoxicity (SKOV3) 10.7% [at 11.6 µM] | activity change, negative = cytotoxicity (Tov-21-G) -0.0551% [at 11.6 µM] | activity change, negative = cytotoxicity (Tov112D) -18.9% [at 11.6 µM]

CC1CCC2C(C)(C)[C@@H](O)CC[C@]2(C)C12Cc1c(O)cc3c(c1O2)CN(C(CCC(=O)O)C(=O)O)C3=O (stereo not given in full)
inactive: Potency (C33A) | Potency (CASKI) | Potency (Es-2) | Potency (HeLa) | Potency (Hek293T) | Potency (JEG-3) | Potency (OV90) | Potency (PA-1) | Potency (Tov-21-G) | Potency (Tov112D)

CC1(C)CCCC2(C)C=C(C(=O)O)C(O)CC12 (stereo not given)
inactive: Potency (C33A) | Potency (CASKI) | Potency (Es-2) | Potency (HeLa) | Potency (Hek293T) | Potency (JEG-3) | Potency (OV90) | Potency (PA-1) | Potency (SKOV3) | Potency (Tov-21-G) | Potency (Tov112D)

O=C(N/N=C/c1ccc(O)c(O)c1)c1cc2ccccc2cc1O
inactive: Potency (C33A) | Potency (CASKI) | Potency (Es-2) | Potency (HeLa) | Potency (Hek293T) | Potency (JEG-3) | Potency (OV90) | Potency (PA-1) | Potency (SKOV3) | Potency (Tov112D)

C[C@@H]1O[C@@H](O[C@@H]2[C@@H](O)[C@H](O[C@H]3CC[C@@]4(C)C(CC[C@]5(C)C4CC=C4[C@@H]6CC(C)(C)CC[C@]6(C(=O)O[C@@H]6O[C@H](CO)[C@@H](O)[C@H](O)[C@H]6O)CC[C@]45C)C3(C)C)O[C@H](C(=O)O)[C@H]2O)[C@H](O)[C@H](O)[C@H]1O (stereo not given in full)
inactive: activity change, negative = cytotoxicity (C33A) -0.88% [at 11.6 µM] | activity change, negative = cytotoxicity (CASKI) 17% [at 11.6 µM] | activity change, negative = cytotoxicity (Es-2) 6.6% [at 11.6 µM] | activity change, negative = cytotoxicity (HeLa) 2.44% [at 11.6 µM] | activity change, negative = cytotoxicity (Hek293T) 5.01% [at 11.6 µM] | activity change, negative = cytotoxicity (JEG-3) 4.87% [at 11.6 µM] | activity change, negative = cytotoxicity (OV90) 3.49% [at 11.6 µM] | activity change, negative = cytotoxicity (PA-1) 2.04% [at 11.6 µM] | activity change, negative = cytotoxicity (Tov-21-G) 1.47% [at 11.6 µM] | activity change, negative = cytotoxicity (Tov112D) 5.96% [at 11.6 µM]

CCC(COC)n1nnc2c(Nc3ccc(OC)cc3C)nc(C)cc21 (stereo not given)
inactive: Potency (C33A) | Potency (CASKI) | Potency (Es-2) | Potency (HeLa) | Potency (Hek293T) | Potency (JEG-3) | Potency (OV90) | Potency (PA-1) | Potency (Tov-21-G) | Potency (Tov112D)
